# Compound activity: PubChem BioAssay, several laboratories
# CYP2C19 inh: blockers of cytochrome P450 2C19 activity – biochemical, luminescence, ADME assay, primary screen; P33261; CYP2C19 Supersomes, luciferin-H EGE luminescence, 30 min; inhibition, % at 5 µM; 96,000 compounds, 21% hits; AID 778, 2007;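 active = CYP2C19 inhibition above a set limit at 5 µM in the primary screen, cut at about 50% in these data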
# CYP2C19 activ: human CYP2C19 activators, primary screen, biochemical, luminescence | recombinant CYP2C19, luciferin-H EGE luminescence; active compounds read high; 0 = fully inhibited enzyme, 1 = untreated enzyme | activation factor at 5 µM | 96,000 tested, under 10 active;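 active = activation factor of at least 2 at 5 µM in the primary screen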
# CYP2C9 activ: human CYP2C9 activators, primary screen, biochemical, luminescence | Cytochrome P450 2C9 (Homo sapiens), P11712 | recombinant CYP2C9, luciferin-H conversion; active compounds read high; factor 1 = untreated enzyme, 0 = blocked | activation factor at 5 µM | 96,000 compounds, 1.4% hits | AID 1024, 2008;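 active = activation factor of 2 or more for CYP2C9 at a 5 µM dose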
# Cav3 T inh: Cav3.2 calcium influx blockers – cell-based, Fluo-4 calcium fluorescence, FDSS, MLSMR library, primary screen. Voltage-dependent T-type calcium channel subunit alpha-1H (Homo sapiens), O95180. AID 449739, 2010. Cav3.2-expressing cells; active compounds read low. B-score at 10 µM. 100,000 compounds, 4% hits;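 active = single-dose well whose peak fluorescence ratio is a statistical outlier from its plate by either plate-standardised score or position-corrected B-score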
# CYP2C9 inh: blockers of cytochrome P450 2C9 activity – biochemical, luminescence, ADME assay, primary screen. 96,000 compounds, 20% hits. P11712. AID 777, 2007. inhibition, % at 5 µM. CYP2C9 Supersomes, luciferin-H conversion;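 active = blocking of liver enzyme CYP2C9 beyond about 50% at 5 µM, limit read from the data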
# Hits are given with their value; i = inactive; nt = not tested or not shown. Rows were chosen to be rich in hits. Some 27% of all compounds tested hit in one or more screens of this group.
SMILES,CYP2C19 inh,CYP2C19 activ,CYP2C9 activ,Cav3 T inh,CYP2C9 inh
CCOc1ccc(S(=O)(=O)Nc2ccccc2C(=O)NCc2ccco2)cc1,100,i,i,i,70
O=C(NC1CCCC1)C(c1ccsc1)N(C(=O)Cc1cccs1)c1cccc(F)c1 (stereo not given),i,i,i,i,i
O=C1CC(c2ccc3c(c2)OCO3)C2=C(CCCC2=O)N1 (stereo not given),i,i,i,i,51.9
COc1cccc(CN=CC2=C(O)CC(C)(C)CC2=O)c1OC,i,i,i,i,i
O=C(Nc1cccnc1)c1cccc(NC(=O)c2ccco2)c1,i,i,i,i,i
Cc1ccc(C2C(C#N)=C(N)SC(N)=C2C#N)c(C)c1,54,i,i,i,i
Cc1ccc(CSCCNC(=O)CN2C(=O)c3ccccc3S2(=O)=O)cc1,nt,nt,nt,i,nt
Cc1csc2c(C#N)c(=O)c3c(n12)CCC3,i,i,i,i,i
Cc1c(Cc2ccccc2)c(=O)oc2cc(OCc3nn[nH]n3)ccc12,i,i,i,i,i
O=C(Nc1ccc2nccnc2c1)c1cnccn1,51.0,i,i,i,i
CC(C(=O)NC1CCCC1)N(C(=O)CS(=O)CC(=O)Nc1ccc(F)cc1)c1ccc2c(c1)OCCO2 (stereo not given),i,i,i,i,i
Clc1ccc(NCc2nnc3n2CCCCC3)cc1,55,i,i,i,i
CCCCSc1nc(N)c(NC(=O)c2ccco2)c(=O)[nH]1,i,i,i,i,i
Cc1ccc2[nH]c(=O)c(C(c3nnnn3C(C)(C)C)N(Cc3ccco3)CC3CCCO3)cc2c1 (stereo not given),i,i,i,i,i
c1ccc(-c2nnc3n2CCCC3)cc1,i,i,i,i,i
O=C(CSc1nnc(-c2ccccc2)n1Cc1ccco1)NCc1ccc2c(c1)OCO2,i,i,i,-4.1,67
O=C1CN(C(=O)COC(=O)CCC(=O)c2ccc3c(c2)OCCO3)c2ccccc2N1,i,i,i,i,i
Cc1ccc(C(=O)N/C(=C\c2cccs2)C(=O)NCCCn2ccnc2)cc1C,i,i,i,i,54
CCNS(=O)(=O)c1ccc(NC(=O)c2cccnc2)cc1,i,i,i,i,78
O=C(Nc1c(-c2ccccc2)nc2sccn12)c1ccccc1,79.3,i,i,i,74.2
COc1ccccc1N1CCN(S(=O)(=O)c2c(C)ccc3nsnc23)CC1,73,i,i,i,i
O=C(Oc1ccc2c(c1)OCC2=O)c1ccccc1,i,i,i,i,i
C=CCn1c2ccccc2c2nnc(SCC(=O)Nc3cc(C)on3)nc21,i,i,i,i,55
CC(=O)N1CCN(c2ccc(NCc3ccc(C)cc3)cc2)CC1,i,i,i,i,54
Cc1cc(Nc2ccccc2Cl)n2nnnc2n1,i,i,i,i,i
SMILES,CYP2C19 inh,CYP2C19 activ,CYP2C9 activ,Cav3 T inh,CYP2C9 inh
CC1Cc2nc(SCC(=O)Nc3nc4ccccc4s3)n(C)c(=O)c2S1 (stereo not given),97,i,i,i,98
COc1ccc(NC(=O)COC(=O)c2c3c(nc4ccccc24)CCCC3)cc1Cl,i,i,i,i,i
Cc1cc(C)n(-c2ccc(C(=O)OCC(=O)Nc3ccc(S(=O)(=O)N4CCCCC4)cc3)cc2)n1,68.4,i,i,i,81.9
COC(=O)c1cc(Br)c(=O)n(Cc2ccc(OC)c(OC)c2)c1,i,i,i,i,51
CCOC(=O)C1CCCN(C(=O)c2ccccc2NC(C)=O)C1 (stereo not given),i,i,i,i,i
COc1cc(/C=N/N2CCN(C3c4ccccc4-c4ccccc43)CC2)ccc1O,i,i,i,i,i
CN(C)S(=O)(=O)N1CCN(Cc2ccccc2)CC1,92.9,i,i,i,i
COC(=O)CSc1nc2cc(C)ccc2cc1C#N,i,i,i,i,i
CCCCN(CC)C(=O)c1n[nH]c(=O)c2ccccc12,i,i,i,i,i
COc1ccc(-c2csc(NC(CO)c3nc4ccccc4n3CCCO)n2)cc1 (stereo not given),nt,nt,nt,i,nt
CCOC(=O)N1CCN(c2c(NCCCN3CCCCCC3)c(=O)c2=O)CC1,i,i,i,i,i
Cc1ccc(S(=O)(=O)NCCN=C(CN2CCCC2)NS(=O)(=O)c2ccc(C)cc2)cc1,i,i,i,i,97
CC12CC3CC(C)(C1)CC(C(=O)NC(=S)N1CCOCC1)(C3)C2,i,i,i,i,i
Cc1ccnc(NC2(C(F)(F)F)N=C(c3ccccc3)NC2=O)c1 (stereo not given),i,i,i,i,i
Cc1cccc(Oc2cnn(C(C)(C)C)c(=O)c2Cl)c1,nt,nt,nt,i,nt
COc1ccc2cc(S(=O)(=O)N3CCCCC3)ccc2c1S(=O)(=O)N1CCCCC1,i,i,i,i,51.7
CCc1cc2c(NCc3ccco3)ncnc2s1,50,i,i,i,i
CC1=C(C)CS(=O)N(S(=O)(=O)c2ccc(Cl)cc2)C1 (stereo not given),i,i,i,-7.42,i
O=C(CSC1=NCCS1)Nc1ccnc2ccccc12,i,i,i,i,i
CCOC(=O)C1CCCN(C(=O)c2cc(Nc3ccc(OC)cc3)nc3ccccc23)C1 (stereo not given),i,i,i,-5.49,76.8
CCOc1cc(C)c(S(=O)(=O)NC2CCCCC2)cc1C,72,i,i,nt,i
O=C(c1cccc2ccccc12)N1CCC(N2CCN(c3ccccc3)CC2)CC1,i,i,i,i,i
Clc1ccc(/C=N/NC(=Nc2ccccc2)c2ccccn2)c(Cl)c1,i,i,i,nt,i
Cc1ccc(S(=O)(=O)NCCNC(=O)c2ccccc2)cc1,i,i,i,i,i
CCC(C)[C@H](NC(=O)Nc1cccc(OC)c1)C(=O)OC (stereo not given in full),55,i,i,i,i
SMILES,CYP2C19 inh,CYP2C19 activ,CYP2C9 activ,Cav3 T inh,CYP2C9 inh
COc1cc(CN2CCN(S(=O)(=O)c3ccc(F)cc3)CC2)cc(OC)c1OC,84,i,i,i,i
COc1ccc(C)cc1NC(=O)C1CCCN(S(=O)(=O)c2cnc[nH]2)C1 (stereo not given),64.2,i,i,i,62.1
Cc1cc(N2CCCCCC2)nc2ccccc12,i,i,i,i,i
CC(=O)Oc1ccc(N2C(=O)C3C4C=CC(CO)(O4)C3C2=O)cc1 (stereo not given),i,i,i,i,i
Nc1nc(SCc2nnc(SCC(=O)O)n2-c2ccccc2)nc2sc3c(c12)CCCC3,i,i,i,i,i
CCOC(=O)C1=C(c2ccccc2)N(C)C(=O)NC1c1ccc(O)c(OC)c1 (stereo not given),69,i,i,i,i
Cc1nc(Sc2nnnn2-c2ccccc2)c(C#N)c(C)c1C,59,i,i,i,i
O=C(Nc1ccc2c(c1)C(=O)N(CC1CCCO1)C2=O)c1cccc(Br)c1 (stereo not given),i,i,i,-2.66,i
O=C(c1cnc(N2CCN(c3ncccn3)CC2)c2ccccc12)N1CCN(c2ncccn2)CC1,i,i,i,nt,64.0
COc1ccc2c(c1)c(C(C)=O)c(C)n2-c1ccccc1,97,i,i,i,88
CCC(CC)C(=O)Nc1cccc(C(=O)c2ccccc2)c1,70,i,i,i,55
